Shown are actives, neighbours in structure and some others; about 3.3% of the full set was active somewhere.
BoNT-A LC inh2: blocks Botulinum neurotoxin A light chain protease | multiplex microsphere protease substrate cleavage, flow cytometry | inhibition, % at 10 µM | 360,000 tested, 0.17% active | AID 588499; further: plate controls were buffer without enzyme for full effect and enzyme alone for no effect
Anthrax LF inh2: inhibitors of Bacillus anthracis lethal factor protease; multiplex microsphere protease cleavage assay, LF; 360,000 tested, 0.12% active; AID 588501; P15917; inhibition, % at 10 µM; further: plate controls were buffer without enzyme for full effect and enzyme alone for no effect
SSB-PriA inh: inhibitors of Klebsiella pneumoniae PriA binding to SSB C-terminal tail. AlphaScreen SSBct-PriA binding, biotinylated peptide. inhibition, % at 33 µM. 430,000 tested, 0.6% active; in the data active means inhibition mostly above about 37%, no sharp cut-off; inactive means mostly below about 20%;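 further: plate controls were negative control peptide for no effect and reference peptide for full effect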
MazEF act: increases E. coli MazEF RNase cleavage of RNA; FAM/BHQ RNA-DNA oligo cleavage fluorescence, 5 h; 350,000 tested, 0.32% active; AID 504720; P0AE70; activation, % at 20 µM; in the data active means activation above about 50%
Target sequence (P0AE70 whole entry, looked up): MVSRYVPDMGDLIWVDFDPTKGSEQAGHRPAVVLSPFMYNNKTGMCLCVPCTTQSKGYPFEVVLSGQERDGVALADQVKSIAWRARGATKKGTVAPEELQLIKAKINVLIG
Bead autofluor: counter-screen for toxin protease inhibitors: compound fluorescence; fluorescence intensity (concentration not given with the values); 360,000 tested, 3.1% active; compound autofluorescence counterscreen, microsphere flow cytometry; active compounds read high; in the data active means fluorescence intensity above about 16000; inconclusive means no clear call, values can overlap the other calls
BoNT F protease: blocks Botulinum neurotoxin F light chain protease | Multiplex microsphere protease cleavage assay, flow cytometry | inhibition, % at 10 µM | 360,000 tested, 0.22% active; in the data active means inhibition above about 35%, passing the limit was not always enough; inconclusive means no clear call, values can overlap the other calls; further: plate controls were buffer without enzyme for full effect and enzyme alone for no effect
Numbers without * were called inactive; ? = inconclusive; . = not tested or not shown; ! = not active in a repeat. Unless noted, no stated cut-off is given here; in the data, active means inhibition above about 30%; inconclusive means no clear call, values can overlap the other calls; inactive means below that.

SMILES	BoNT-A LC inh2	Anthrax LF inh2	SSB-PriA inh	MazEF act	Bead autofluor	BoNT F protease
O=C(Nc1ccc(F)cc1F)c1cccn1-c1ncc(C(F)(F)F)cc1Cl	-1.3	-1.3	-7.0	-5.8	10426	-7.9
O=C(Oc1c(CN2CCOCC2)cc(Cl)c2cccnc12)c1cccs1	-1.1	-0.2	91.0*!	1.1	3987	-5.9
c1ccc(-c2cccc(-c3ccccn3)n2)nc1	2.4	17.1	104.3*	9.3	11047	29.9
CS(=O)(=O)N1CCCCC1C(=O)Nc1nc2c(Cl)c(Cl)ccc2s1 (configuration not stated)	.	.	-8.0	.	.	.
O=C1NCCN1c1ccc(Cl)cc1	.	.	31.0	.	.	.
Fc1ccc2onc(C3CCNCC3)c2c1	.	.	-15.0	.	.	.
CCCNC(=O)c1ccccc1NC(=O)c1ccccc1N(C)S(C)(=O)=O	-0.5	-1.1	-17.0	2.1	4231	?
O=c1c(O)c(-c2cccs2)oc2ccc(Cl)cc12	34.8*	32.3*	-12.5	-630.0	9623	15.9
Cc1nn(-c2ccc(F)cc2)c2sc(C(=O)OCC(=O)N3CCC(C)CC3)cc12	?	-9.5	-14.6	2.3	19994*	9.6
O=C(NCC(=O)N1CCO[C@H](c2ccccc2)C1)C(=O)NCc1cccs1	.	.	0.0	.	.	.
O=C(Nc1ccc(F)cc1)c1sccc1SCc1cccc(C(F)(F)F)c1	?	-4.2	-91.3	-1.4	26797*	-14.5
C=C(C)CSc1nnc2n(N)c(=O)c3ccccc3n12	-0.6	-18.7	-25.3	6.0	9126	0.7
CCOC(=O)C(C)Sc1nc(-c2ccccn2)ncc1OC (configuration not stated)	-1.4	-2.8	90.1*	18.1	4047	4.8
CC(C)CCNC(=O)C1CCC(=O)N1C(C)C (configuration not stated)	-0.7	-0.4	-12.1	3.6	11364	-6.2
COc1cccc(CNCCNC(=O)c2nonc2N)c1	-5.2	-2.6	0.9	-0.2	24154*	-9.1
O=C(N1CC(c2nc(C3CC3)no2)C1)C1(c2ccc(Cl)cc2)CCCC1	.	.	-4.0	.	.	.
CS(=O)(=O)N1CCC(C(=O)NCCn2ccc(-c3cccs3)n2)CC1	.	.	-2.0	.	.	.
CN(CC(=O)Nc1ccc(Cl)c(Cl)c1)C1CCCCC1	-0.7	0.7	-28.0	4.3	3536	21.0
O=C(Nc1nnc(-c2cccc([N+](=O)[O-])c2)s1)c1cccc(Br)c1	.	.	-10.0	.	.	.
CC(SC1CCCC1)C(=O)Nc1ccnn1C(C)C (configuration not stated)	?	-8.4	-7.8	5.9	20011*	-1.4
CCc1nnc(NS(=O)(=O)c2ccc(N3C(=O)C4CC=C(Cl)CC4C3=O)cc2)s1 (configuration not stated)	1.1	-25.0	5.5	-8.4	?	0.6
Cc1ccc(S(=O)(=O)c2[nH]c(-c3ccccc3)nc2SCC(=O)NC[C@H]2CCCO2)cc1	.	.	0.0	.	.	.
CC1Cc2ccccc2N1C(=O)c1cnc2ccccn2c1=O (configuration not stated)	-1.5	-2.2	-5.4	2.8	23725*	-4.6
Nc1nc2ccc([N+](=O)[O-])c(N)c2s1	-1.2	-2.5	54.8*	1.0	3258	7.5
CCNC(=O)CN1C(=O)NC2(CCOc3ccccc32)C1=O (configuration not stated)	-1.3	0.1	-8.3	4.8	5941	1.7
SMILES	BoNT-A LC inh2	Anthrax LF inh2	SSB-PriA inh	MazEF act	Bead autofluor	BoNT F protease
Cc1oncc1C(=O)NCC1CCN(C(=O)Nc2ccc(F)cc2)CC1	.	.	-3.0	.	.	.
CCCc1cc(=O)n2[nH]c(C)nc2n1	-2.1	-1.8	-9.4	-3.7	24470*	-3.1
O=C(Cc1ccccc1)N1CCC(Oc2cccnn2)CC1	.	.	-5.0	.	.	.
Cc1ccc(S(=O)(=O)CCC(=O)OCC(=O)NC(=O)c2ccccc2)cc1	-153.6	-38.2	-22.9	0.5	40297*	-243.7
Cc1ccc(C(=O)NCCCCNC(=O)c2ccc(C)o2)o1	-0.1	-1.5	-5.4	5.1	2957	1.0
Cc1ccc(SCc2cc(=O)[nH]c(Nc3nc(C)c4cccc(C)c4n3)n2)cc1	2.6	-1.9	3.5	-158.1	22617*	2.6
O=C(Nc1cc(N2CCOCC2)ncn1)c1cc(C2CC2)on1	.	.	-7.0	.	.	.
CCOC(=O)N1CCC(NC(=O)c2oc3c(c2C)-c2[nH]ncc2CC3)CC1	?	-3.9	-6.2	5.9	20954*	-4.7
Cc1sc2nc(SCC(=O)Nc3c(C)n(C)n(-c4ccccc4)c3=O)n(C)c(=O)c2c1C	0.6	-1.6	-14.9	7.2	4569	-5.8
CCc1ccccc1N(CC(=O)NCc1ccc(OC)cc1)C(=O)CCC(=O)Nc1ccccn1	-2.1	4.5	-5.0	3.2	5288	-3.0
Cn1c(SCC(=O)NCc2ccc3c(c2)OCO3)nnc1-c1ccc(=O)n(C)c1	.	.	-5.0	.	.	.
CN1CC2(C(=O)c3ccccc3)CN(C)CC(C(=O)c3ccccc3)(C1)C2	?	-1.3	-9.4	-6.4	20389*	1.5
CCOC(=O)C(=O)Nc1ccccc1C(=O)Nc1ccc(OC)cc1	7.5	-18.3	1.8	1.6	19641*	11.9
O=C(CSc1nc2scc(-c3ccco3)c2c(=O)n1-c1ccccc1)c1ccccc1	.	.	-4.0	.	.	.
COc1ccccc1NC(=O)CSc1nc(C)nc2sc(-c3ccccc3)cc12	.	.	1.0	.	.	.
COc1ccc(-c2nnn(CC(=O)N3CCOCC3)n2)cc1	0.0	-1.3	-8.3	-1.6	9610	-0.9
COc1ccc(CCNC(=O)CN(C2CCCCC2)S(C)(=O)=O)cc1OC	1.1	0.6	-15.8	5.8	7890	-1.5
CCSc1nnc(-c2cccnc2)n1-c1ccc(Cl)c(C)c1	6.3	-7.5	3.7	-3.5	17981*	7.5
COC(=O)c1ccsc1NC(=O)c1ccc(-n2cncn2)nn1	.	.	15.0	.	.	.
C=CCOC(=O)c1cc(-c2ccc(/C=C3\C(=O)NC(=O)C(C#N)=C3C)o2)ccc1Cl	0.6	2.5	13.2	-11.3	5030	1.9
COc1ccc(C(CNC(=O)c2ccc(C)c(S(=O)(=O)N3CCCCC3)c2)N(C)C)cc1OC (configuration not stated)	-0.6	3.5	-2.5	0.8	4047	-2.6
CC(Sc1nnc(-c2cccs2)n1Cc1ccccc1)C(=O)NCc1ccc2c(c1)OCO2 (configuration not stated)	-0.5	-8.0	4.3	64.1*	2405	0.8
O=C(NCCOc1ccc(F)cc1)c1ccccc1[N+](=O)[O-]	.	.	11.0	.	.	.
Brc1ccc(Cn2c(-c3ccc(Br)o3)nc3ccccc32)o1	0.4	-2.6	57.0*!	-7.3	2197	-2.1
N#Cc1nc(-c2ccc(F)cc2)oc1N1CCCC1	-0.4	-5.3	-5.5	2.5	3578	5.4
COc1cc(NC(=O)Nc2ccccc2OC)c(OC)cc1NC(=O)CN1CCCCC1	-0.7	-6.1	37.7	5.8	2820	-4.5
COC(=O)C1=C(C(=O)OC)SC2(S1)C(C(=O)OC)=C(C(=O)OC)Sc1c2ssc1=O	0.4	-8.4	95.7*	-25.2	4083	3.3
CC(C)NC(=O)COc1ncnc2sccc12	1.8	-2.7	-8.4	-10.7	18786*	1.6

Source: PubChem
